Screening data deposited in PubChem by National Center for Advancing Translational Sciences (NCATS).
In the library only some 10% were active in any assay of this set; here they are far more common.
G9a inh: qHTS Assay for Inhibitors of Histone Lysine Methyltransferase G9a | Histone-lysine N-methyltransferase EHMT2 (Homo sapiens), Q96KQ7 | G9a H3K9 monomethylation, AlphaScreen, 2 h | hit rate 8.8% among 350,000 | Potency, µM (top dose mostly 102 µM), for inactives: at the highest dose activity, negative = inhibition, usual class: inhibitors; also: potency is read from the fitted curve at half-maximal effect; % is scaled to controls: 0 for no effect and ±100 for the full control effect; nearly all actives have a fitted effect of over 75% in size
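Compounds were preincubated with 20 nM G9a for 15 min, after which biotinylated H3K9 peptide (500 nM) and SAM (20 uM) started a 2 h room-temperature reaction. Monomethylated product was quantified by antibody-based AlphaScreen chemiluminescence.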
CtBP-E1A inh: qHTS Assay for Inhibitors of the CtBP/E1A Interaction | AlphaScreen GST-E1A/His-CtBP binding, 1536-well; hits give low values | activity change, % (no concentration beside the values) | hit rate 0.49% among 340,000; in the data active = activity change below about -65%; inconclusive = mostly about -30% to -63%; also: % is scaled to controls: 0 for no effect and ±100 for the full control effect
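In 5 uL wells, 23 nL compound meets equimolar GST-E1A and His-CtBP (5X stock 125 nM each) for 2 h, 37 °C. Beads (5X, 50 ug/mL) then 1 h, 37 °C, dark.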
JMJD2A Tudor: qHTS Assay for Inhibitors of JMJD2A-Tudor Domain. AlphaScreen JMJD2A-Tudor / H3K4me3 peptide binding. Potency, µM (titrated, usually from 114 µM), inactives show top-dose activity change, negative = inhibition, most hits filed as inhibitors. hit rate 4.4% among 390,000; also: potency is read from the fitted curve at half-maximal effect; % is scaled to controls: 0 for no effect and ±100 for the full control effect; nearly all actives have a fitted effect of over 50% in size
Six1-Eya2 blk: qHTS Assay for Inhibitors of the Six1/Eya2 Interaction; Homeobox protein SIX1 (Homo sapiens) + Protein phosphatase EYA2 (Homo sapiens), …; activity change, % (test concentration not listed); AlphaScreen GST-Six1/His-Eya2 binding, biochemical; hits give low values; hit rate 0.56% among 360,000; AID 651725, 2012; in the data active = activity change below about -65%; inconclusive = mostly about -30% to -63%; also: % is scaled to controls: 0 for no effect and ±100 for the full control effect
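GST-Six1 + His-Eya2 (5X stock: 250/500 nM); Tris pH 8.0, 300 mM NaCl, 0.05% BSA, 0.02% Tween 20; GSH donor/Ni acceptor beads; 1 h 37 °C dark; AlphaScreen readout.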
BAZ2B inh: qHTS Assay for Inhibitors of BAZ2B | Potency, µM (doses to about 114 µM), inactives show at the top dose activity change, negative = inhibition, most hits filed as inhibitors | AID 504333, 2011 | AlphaScreen BAZ2B-H3K14Ac peptide displacement | Bromodomain adjacent to zinc finger domain protein 2B (Homo sapiens), Q9UIF8 | hit rate 4.4% among 360,000; also: potency is read from the fitted curve at half-maximal effect; % is scaled to controls: 0 for no effect and ±100 for the full control effect; nearly all actives have a fitted effect of over 60% in size
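Compounds, titrated to a top concentration of 110 uM, were incubated 30 min at room temperature with preformed BAZ2B/acetyl-K14 H3 peptide complex (50 nM each). Proximity signal was measured by AlphaScreen after 20 min with beads.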
HP1b chromo inh: HTS for Inhibitors of HP1-beta Chromodomain Interactions with Methylated Histone Tails; Chromobox protein homolog 1 (Homo sapiens), P83916; AlphaScreen HP1-beta / biotin-H3K9me3 peptide binding; hit rate 0.56% among 390,000; Potency, µM (highest dose often 114 µM), for inactives: at the highest dose activity change, negative = inhibition, usual class: inhibitors; also: potency is read from the fitted curve at half-maximal effect; nearly all actives have a fitted effect of over 70% in size
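HP1-beta protein (50 nM final) preincubated 30 min at room temperature with biotinylated H3(1-18)K9me3 peptide (50 nM) in PBS pH 7.4, 0.01% Tween-20, then compound added for 30 min. AlphaScreen streptavidin donor/nickel chelate acceptor beads (10 ug/mL final), 30 min dark, luminescence read.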
* = called active by the depositor; ? = inconclusive; / = no result shown; ! = not confirmed by another sample; [ ] = dose if it differs, or a comment. Unless noted, calls follow the shape of the dose curve; as a rule, active = well fitted inhibition curve with a large enough effect; inconclusive = small, poorly fitted or top-dose-only effect; inactive = no such curve, though single readings can be large or run the other way.

SMILES	G9a inh	CtBP-E1A inh	JMJD2A Tudor	Six1-Eya2 blk	BAZ2B inh	HP1b chromo inh
Cc1cc(OCC(=O)OCC(=O)N2c3ccccc3NC(=O)C2(C)C)ccc1Cl	18%[12.7 µM]	3	?	-5	79µM*	2%
COC(=O)C1CCN(CC(=O)Nc2cc(C)c3c(=O)oc4ccccc4c3n2)CC1	-22%[59 µM]	/	-12%	/	-11%	15%
COc1ccc2nc(SCC(=O)NC3(C#N)CCCCC3)[nH]c2c1	8%[0.501 µM]	-2	-17%	-4	7%	1%
O=C(c1ccc(Cl)c(S(=O)(=O)N2CCCC2)c1)N1CCN(c2ccccc2)CC1	-32%	9	13µM*	-8	-21%	?
CC(=O)c1ccc(Sc2nnnn2-c2ccccc2)c([N+](=O)[O-])c1	?	9	-23%	-5	?	-2%
CCCC(=O)NC(c1ccc(Cl)cc1)c1ccc2cccnc2c1O (centres undefined)	32%	-77*	-13%	-70*	-7%	52%
OC1(c2ccccc2Cl)NN=C2CCCCCN21 (centres undefined)	79µM*	6	5.6µM*	3	-18%	-21%
COc1ccc(OC)c(N=C2C(=O)Nc3ccccc32)c1	?	5	-31%	-6	?	0%
Cc1cc(C)n(S(=O)(=O)c2ccc(C)c(C)c2)n1	-3%	17	-7%	1	-22%	37%
CCOC(=O)Cn1c(=O)oc2cc(S(=O)(=O)Nc3ccc(N(CC)CC)cc3C)ccc21	40µM*	?	?	-14	?	0%
Cc1c(Cl)cccc1NC(=O)C1CC(=O)N(C2CCCC2)C1 (centres undefined)	/	0	-6%	20	/	-7%[57 µM]
O=C(/C=C/C=C/c1ccccc1)c1ccco1	50µM*	/	-23%	-4	?	-18%
[O-]/C(=C(\C(=S)NCc1ccc2c(c1)OCO2)[n+]1ccccc1)c1ccc(Cl)s1	28µM*	-17	-33%	-18	45µM*	-10%
COC(=O)c1cc(-c2ccccc2)n(CCN)c1C	/	-8	-31%	-5	/	8%
c1ccc(-c2cnc(CSc3nnc4ccccn34)o2)cc1	10µM*	-1	-11%	-3	1%	31%
O=C(CSc1nc(-c2ccccc2)ns1)N1CCOCC1	8.9µM*	-6	-14%	7	-17%	-15%
CN1CCN(CC#CCC(O)(c2ccccc2)C2CCCC2)CC1 (centres undefined)	8.9µM*	1	-25%	7	?	7%
O=C(/C=C\c1ccc(O)c(O)c1)O[C@@H]1C[C@](O)(C(=O)O)C[C@@H](O)[C@@H]1O	0.35µM*	/	/	/	/	/
CCCCn1c(=O)nc2n(-c3ccc(Br)cc3)c3ccccc3cc-2c1=O	8%[59 µM]	/	2%	/	2%	4%
Cn1cnnc1SCC(=O)c1ccc(O)c(O)c1	7.1µM*	0	-8%	-1	?	18%
Cc1ccc(C(=O)OCC(=O)NCCNC(=O)COC(=O)c2ccc(C)o2)o1	56µM*	-19	-4%	8	-8%	18%
Cc1ccc2ccccc2[n+]1CCCS(=O)(=O)[O-]	50µM*	-4	-18%	1	-29%	55%
CCOC(=O)C1CCN(c2ncnc3c2nnn3C)CC1	8%[59 µM]	/	-7%	/	-5%	18%
CN(C)CCNC(=O)COc1ccc(C23CC4CC(CC(C4)C2)C3)cc1	50µM*	-22	-31%	-6	-31%	-18%
CCOC(=O)c1c(NC(=O)c2cc(=O)c3cc(C)cc(C)c3o2)sc(C)c1C	-5%[59 µM]	/	-6%	/	-4%	19%
SMILES	G9a inh	CtBP-E1A inh	JMJD2A Tudor	Six1-Eya2 blk	BAZ2B inh	HP1b chromo inh
Cc1ccc(NC(=O)CSc2ccc(C(N)=O)cc2[N+](=O)[O-])cc1C	-28%	-1	14µM*	-6	-15%	6%
O=C(Nc1ccc2oc(-c3cccnc3)nc2c1)c1ccc(-c2ccc(OC(F)(F)F)cc2)o1	?	/	-16%	/	-2%	38%
Cn1c(=O)cc(OCC(=O)NCCCN2CCN(c3cccc(Cl)c3)CC2)c2ccccc21	50µM*	-20	-35%	-19	-29%	17%
Cc1ccc(-c2nc(C(=O)NCc3ccccc3Cl)c3n2CCCCC3)cc1	-9%[59 µM]	/	-18%	/	-32%	-5%
S=c1[nH]nc(-c2ccc(Cl)cc2)n1/N=C/C=C/c1ccco1	/	-6	56µM*	-15	?	?
CCOc1ccc(N/C(C)=C/C(=O)c2ccc(C)o2)cc1	50µM*	5	3%	4	?	20%
C[C@@H]1CCCCO[C@H](CN(C)S(=O)(=O)c2cn(C)cn2)[C@@H](C)CN([C@H](C)CO)C(=O)c2cc(NC(=O)c3ccncc3)ccc2O1	/	0	/	4	/	/
Cc1cc(C)cc(NC(=O)C2CCCN(c3cnccn3)C2)c1 (centres undefined)	-1%[59 µM]	/	-13%	/	-23%	31%
COc1cccc(CN(C)CC(=O)NC(=O)NCc2ccco2)c1	11%[12.7 µM]	1	89µM*	-3	50µM*	50µM*
O=C1N=C(N2CCOCC2)SC1=Cc1ccco1	/	1	-4%	-2	/	22%
NC(=S)NCCC[C@H](N)C(=O)O	1.7µM*!	/	/	/	/	/
COc1ccc2oc(=N)c(C(=O)NCc3ccccc3)cc2c1	35µM*	-1	-14%	-9	-4%	1%
CN(C)c1ccc(NC(=O)CSc2nc(N)c(C(=O)Nc3ccc(N(C)C)cc3)s2)cc1	?	?	?	-7	20µM*	?
